# PubChem BioAssay AID488969 (Vanderbilt High Throughput Screening Facility, 2010)
# The full ranking holds about 110,000 compounds; the median of “z-score” is about -0.1, and the highest 2% start at about 2. Many of the other results were omitted from the sample, so the highest values are more common in it than they were. The source made the active and inactive calls.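 How the source made its calls: active means z-score in the third read window above 3 or below -3; inactive means the rest.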
# Target: Metabotropic glutamate receptor 8 (Rattus norvegicus) (UniProt P70579)
# Assay: rat mGluR8 modulators via GIRK flux, primary screen, cell-based, thallium flux, HTS (AID 488969)
# Settings: HEK293 rat mGluR8, GIRK (G protein-gated inwardly rectifying potassium channel) thallium flux, FluoZin2; at 10 µM; stronger effect = higher value; submaximal glutamate (EC20) added with thallium
# Metabotropic glutamate receptor 8 (Rattus norvegicus), sequence (P70579 whole entry, looked up): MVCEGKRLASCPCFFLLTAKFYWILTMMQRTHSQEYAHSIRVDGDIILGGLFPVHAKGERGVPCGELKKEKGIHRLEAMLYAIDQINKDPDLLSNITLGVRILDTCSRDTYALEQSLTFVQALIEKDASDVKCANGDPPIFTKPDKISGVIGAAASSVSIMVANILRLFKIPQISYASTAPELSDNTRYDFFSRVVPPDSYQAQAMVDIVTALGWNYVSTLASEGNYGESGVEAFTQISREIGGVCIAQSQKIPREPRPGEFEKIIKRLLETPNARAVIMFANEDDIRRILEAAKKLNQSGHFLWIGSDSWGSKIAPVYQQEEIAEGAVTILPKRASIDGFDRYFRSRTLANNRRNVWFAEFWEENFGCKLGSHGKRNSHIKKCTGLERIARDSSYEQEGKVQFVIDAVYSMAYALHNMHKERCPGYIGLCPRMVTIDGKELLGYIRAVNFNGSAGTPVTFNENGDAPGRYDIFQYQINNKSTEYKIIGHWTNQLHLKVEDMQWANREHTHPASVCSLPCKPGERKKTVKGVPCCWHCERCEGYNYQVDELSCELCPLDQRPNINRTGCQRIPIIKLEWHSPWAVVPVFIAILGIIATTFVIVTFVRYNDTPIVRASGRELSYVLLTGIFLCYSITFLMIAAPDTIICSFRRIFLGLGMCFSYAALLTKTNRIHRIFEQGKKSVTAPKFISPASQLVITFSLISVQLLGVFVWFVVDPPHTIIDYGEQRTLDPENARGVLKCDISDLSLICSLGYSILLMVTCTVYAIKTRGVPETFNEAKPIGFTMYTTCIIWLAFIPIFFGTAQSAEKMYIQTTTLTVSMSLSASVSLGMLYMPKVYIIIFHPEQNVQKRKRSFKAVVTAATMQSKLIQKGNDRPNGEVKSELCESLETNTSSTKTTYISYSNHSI
row,SMILES,z-score
1,Clc1ccc2c(c1)CCc1cccnc1C2=C1CCNCC1,2.74
2,O=C(N/N=C/c1c[nH]c2ccccc12)c1cc(-c2cccc3ccccc23)n[nH]1,-0.463
3,COc1ccc(N2CCN(C(=S)Nc3cc(C)cc(C)c3)CC2)cc1,0.06
4,O=C(NC(C(=O)O)c1ccccc1)c1ccc(S(=O)(=O)N2CCOCC2)cc1 (stereo unspecified),-0.0595
5,Cc1c(CCOC(=O)CC23CC4CC(CC(C4)C2)C3)sc[n+]1CC(=O)c1ccc(Br)cc1,0.0917
6,CCn1c(SCc2cccc(C)c2)nnc1-c1ccccc1,-0.431
7,C=C(C)CNC(=S)N/N=C(\C)c1ccc(OC)cc1,-1.56
8,Cn1c(SCC(=O)c2ccccc2F)nnc1C1CC1,-0.74
9,Cc1csc(N(C(=O)c2cccc(S(=O)(=O)N3CCCC3)c2)c2ccccc2)n1,-0.475
10,O=c1c2cc(Cl)ccc2[nH]c(=S)n1Cc1ccco1,16.1 (active)
11,Cc1ccccc1OCC(=O)NC(=S)Nc1ccc(N2CCOCC2)c(Cl)c1,0.328
12,O=C(NC(=S)N1CCN(c2ccc(C(F)(F)F)cc2[N+](=O)[O-])CC1)c1cccs1,8.9 (active)
13,CCC1(C)OCC(Cn2c3ccccc3c3ccccc32)O1 (stereo unspecified),3.89 (active)
14,Cc1cc(C)nc(SCc2nnc(SCC(=O)Nc3nccs3)n2C)n1,0.465
15,O=C(COc1ccc(Cl)cc1Cl)Nc1nc2n(n1)C(c1ccccc1)CC(=O)N2 (stereo unspecified),-0.56
16,Cc1ccc(C(=O)NC(=S)Nc2ccccc2C(F)(F)F)cc1,6.32 (active)
17,Cc1nc(NNC(=O)c2ccc(Cl)cc2Cl)cc(-c2ccccc2)n1,0.141
18,CCn1c(NC(=S)Nc2ccccc2)nc2ccccc21,15.2 (active)
19,Cc1cccc(C(=O)Nc2nnc(-c3ccco3)o2)c1,0.11
20,O=C(CSCCc1ccccn1)Nc1ccc(Br)cn1,-0.0969
21,CCOP(=O)(O)c1ccccc1OCCCCCOc1ccccc1P(=O)(O)OCC,-0.285
22,c1ccc(-n2ncc3c(N4CCCCC4)ncnc32)cc1,-0.259
23,C=CCn1c(SCC(=O)NC)nc2sc3c(c2c1=O)CCC3,-0.523
24,CCOc1ccc(OCCOCCNCCOC)cc1,0.0989

row,SMILES,z-score
1,COc1ccc(CC(=O)Nc2cccc(-c3csc(C)n3)c2)cc1,1.88
2,CCCOc1ccc(/C=N/NC(=O)C(=O)Nc2ccccn2)cc1,3.92 (active)
3,CC(=O)n1cc(Nc2ccccc2C(=O)O)c2ccccc21,-1.18
4,Cc1ccc(C(=O)Nc2nc(-c3cccnc3)cs2)o1,-0.0733
5,CC1Cc2ccccc2N1C(=O)CCNS(=O)(=O)c1ccc2c(c1)CCC(=O)N2 (stereo unspecified),-0.0721
6,Cc1cc(C)c(CSc2ncc(-c3ccc([N+](=O)[O-])cc3)[nH]2)c(C)c1,-0.26
7,CC(=O)c1c(C)nc2ccccc2c1N,0.205
8,Cc1cc(C)c(NC(=O)C2CCCCN2C)c(C)c1 (stereo unspecified),-0.0533
9,O=C(NCc1ccco1)c1ccc(COc2cc(Cl)ccc2Cl)cc1,0.104
10,CCOC(=O)c1ccc(NC(=O)CSc2nnc(-c3cccs3)n2C)cc1,-0.387
11,Cc1ccc(Nc2ccc(S(=O)(=O)N3CCOCC3)cc2[N+](=O)[O-])c(C)c1,1.29
12,CCN1/C(=C2\C(=O)N(C)C(=S)N2C)C=Cc2ccccc21,-0.543
13,Cc1ccc2nc(SC(C(=O)Nc3ccc(F)cc3)c3ccccc3)[nH]c2c1 (stereo unspecified),-0.117
14,COC(=O)c1sccc1NC(=O)CSc1ccccc1NS(=O)(=O)c1ccccc1Cl,3.17 (active)
15,SC(COCc1ccccc1)CN1CCN(Cc2ccc3c(c2)OCO3)CC1 (stereo unspecified),3.02 (active)
16,O=C(CSc1nc(C2CC2)nc2ccccc12)NCc1ccc2c(c1)OCO2,-0.21
17,Cc1cccc(NC(=S)N2CCC(C(=O)c3ccc(F)cc3)CC2)c1C,5.76 (active)
18,Cc1ccc(Nc2nc(C)c(CCC(C)C)c(=O)[nH]2)cc1,0.22
19,CCn1c(CSc2nc3ccccc3s2)n[nH]c1=S,0.155
20,O=C(Nc1ccc(OC(F)(F)F)cc1)c1n[nH]c(Cn2cncn2)n1,-0.0524
21,CC(C)(C)C1CCC(OC(=O)c2ccncc2)CC1 (stereo unspecified),0.0808
22,COc1cc2c(cc1NC(=O)Nc1ccccc1)oc1ccccc12,-0.0976
23,O=C(Nc1ccc2oc(=O)ccc2c1)c1cc2ccccc2o1,-1.25
24,O=C(NC(=S)Nc1ccccc1N1CCCCC1)c1ccco1,5.87 (active)

row,SMILES,z-score
1,Cc1cccc(NC(=S)NC(=O)c2ccco2)n1,3.93 (active)
2,Cc1nn(-c2ccccc2)c2[nH]c(=O)c(CNCc3ccc4c(c3)OCO4)cc12,-0.638
3,Cc1sc(NC(=O)CSc2nnc(-c3ccc(F)cc3)o2)c(C#N)c1C,-0.213
4,Cc1ccccc1N1CCN(C(=O)CCN2C(=O)c3ccccc3C2=O)CC1,-0.36
5,COc1ccc(OC)c(NS(=O)(=O)c2cc(OC)ccc2OC)c1,-0.0402
6,CCc1ccc2c(c1)c1nnc(NN)nc1n2CC,-0.278
7,CCOC(=O)c1nnn(CC(=O)Nc2cccc(Cl)c2C)c1C(=O)OCC,2.12
8,COCCNC(=O)C(=O)N/N=C/c1ccccc1C(F)(F)F,-0.508
9,O=C(Cc1c(F)cccc1Cl)c1ccc(O)cc1O,0.0496
10,Cc1ccc(-n2[nH]c(C)c(C=Nc3cc(C)ccn3)c2=O)cc1,10.6 (active)
11,COCCNCCOc1ccccc1-c1ccccc1,3.67 (active)
12,Fc1cccc(-n2c(-c3ccco3)nc3nc4ccccc4nc32)c1,3.05 (active)
13,Cc1nc2c(C)cccc2cc1C(=O)N/N=C/c1cccnc1,-0.392
14,CC(=O)Cc1nsc(NC(=O)c2cn(-c3ccccc3)nc2-c2ccc(Br)cc2)n1,0.229
15,CCCCOC(=O)Nc1ccc(S(=O)(=O)Nc2ccc([N+](=O)[O-])cc2)cc1,0.51
16,CCc1nnc(NC(=O)c2cc(S(=O)(=O)N3CCN(c4ccccc4)CC3)ccc2Cl)s1,-0.438
17,CC(C)(C)c1ccc2c(c1)C(=O)c1ccccc1C2=O,-0.283
18,Cn1ccnc1SCC(=O)Nc1ccccc1,0.326
19,CCOC(=O)c1cnc(-c2ccccc2)nc1Oc1ccccc1,-0.19
20,COc1ccc2nc(NC3=NC(C(=O)Nc4ccc(C)cc4)CC(=O)N3)nc(C)c2c1 (stereo unspecified),-0.114
21,CCc1ccc2c(c1)C1(NN=C(c3ccccc3)S1)C(=O)N2 (stereo unspecified),0.104
22,CSc1cccc(NC(=O)CN(c2ccc(C)cc2C)S(C)(=O)=O)c1,3.01 (active)
23,O=C(N/N=C/c1c(Cl)cccc1Cl)c1ccc(F)cc1,-0.476
24,Cc1cc(C)n2nc(C(=O)OCC(=O)Nc3ccc4c(c3)OC(F)(F)O4)nc2n1,-0.0308

row,SMILES,z-score
1,Cc1ccc(OCC(=O)N/N=C/c2cn(Cc3ccccc3)c3ccccc23)cc1,-0.188
2,O=C(CSc1nnnn1-c1cccnc1)Nc1ccc(OCc2ccccc2)cc1,-0.183
3,Cc1cc(C)c(C)c(OCCCn2ccnc2)c1,-0.369
4,CN(C)CCCNCCNC(=O)/C=N\O,-0.494
5,NS(=O)(=O)c1ccc(NC(=S)N2CCN(S(=O)(=O)c3ccc(F)cc3)CC2)cc1,0.195
6,O=C1c2ccccc2OC2(C=Cc3ccccc3O2)N1Cc1ccccc1 (stereo unspecified),0.198
7,O=C(Nc1nnc(-c2ccccn2)o1)c1ccc(Br)cc1,2.32
8,Cc1ccc2nc3sc(C(=O)N4CCCc5ccccc54)c(N)c3cc2c1,0.484
9,CCOc1ccc(-c2nc(-c3ccccc3)no2)cc1OCC,1.62
10,O=C(NNS(=O)(=O)c1ccccc1)C1CCN(S(=O)(=O)c2ccc(Cl)cc2)CC1,-0.131
11,CCn1c(CCNC(=O)c2ccc(Cl)cc2)n[nH]c1=S,-0.774
12,O=C(N/N=C/c1ccncc1)c1cc(Br)ccc1OCc1ccccc1,0.109
13,COc1cc(C(=O)NCc2nnc(SCC(=O)NCc3ccccc3)o2)cc(OC)c1OC,1.55
14,CCCN1CCN(CCCNC(=O)c2cc3c(=O)n(C)c4ccccc4c3n2C)CC1,1.48
15,Cc1ccccc1OC(=O)n1c(=S)oc2cc(Cl)ccc21,1.42
16,COc1cc(OC)c2nc(C)c3c(c2c1)N(c1ccc(O)cc1)CC3,3.3 (active)
17,O=C(CC12CC3CC(CC(C3)C1)C2)NCC(=O)N1CCCC1,0.463
18,S=C(NCc1ccccc1)NCc1cccc(CNC(=S)NCc2ccccc2)c1,2.84
19,O=C(C(=O)N1CCc2ccccc2C1)c1cn(CC(=O)N2CCCCC2)c2ccccc12,-0.582
20,Cc1ccccc1NC(=O)Nc1ccccc1Br,-0.375
21,CCCCOc1ccc(-c2cc(C(=O)NNC(=S)NCC)c3ccccc3n2)cc1,-0.155
22,CC(C)CCNc1nc2c(cc1C#N)COC(C)(C)C2,-0.377
23,Cc1c(NCc2cc(Cl)ccc2O)c(=O)n(-c2ccccc2)n1C,-0.0479
24,CCOC(=O)/C=C/C(=O)Nc1ccccc1-c1ccccc1NC(=O)/C=C/C(=O)OCC,-0.138

row,SMILES,z-score
1,CC1(C)NC(=O)N(CC(O)COc2ccc(-c3ccc(C#N)cc3)cc2)C1=O (stereo unspecified),5.36 (active)
2,Cc1cc(/C=C(\C#N)C(=O)Nc2ccccc2)c(C)n1-c1ccc2c(c1)OCO2,-0.335
3,O=C1COc2ccc(C(=O)c3ccccc3C(=O)NCc3ccco3)cc2N1,0.0372
4,CCOc1ccc(NS(=O)(=O)c2ccc3c(c2)CCN3C(=O)C2CCC2)cc1,-0.102
5,CCOC(=O)N1CCN(C(=O)NC23CC4CC(CC(C4)C2)C3)CC1,-0.174
6,CC(=O)Nc1cccc(C(=O)OC(C(=O)c2ccc(C)cc2)c2ccccc2)c1 (stereo unspecified),0.508
7,COc1ccc2nc(Nc3nc4cc5c(cc4s3)OCO5)sc2c1,0.175
8,CCCCn1nnc(NC(=O)c2ccc(-c3cccc(Cl)c3)o2)n1,-0.581
9,COc1cccc2sc(Nc3nnc(-c4cccs4)o3)nc12,17.4 (active)
10,Cc1nn(C)c(C)c1S(=O)(=O)N(CC(=O)N1CCc2ccccc2C1)c1ccc(C(C)C)cc1,-0.0258
11,CCOc1ccc(-c2cn3ccccc3n2)cc1[N+](=O)[O-],0.461
12,CN(Cc1cccs1)C(=O)CCc1ccc(S(=O)(=O)N2CCOCC2)cc1,0.00198
13,CCCOc1ccc(C(C(=O)OCCN(CC)CC)c2ccccc2)cc1 (stereo unspecified),2.43
14,OCCCCNCc1ccc(OCc2ccccc2)cc1,0.0747
15,O=C(CN1C(=O)c2cccc3cccc1c23)Nc1ccc(S(=O)(=O)N2CCOCC2)cc1,-0.376
16,CC(C)c1nc(N2CCOCC2)c(C#N)c2c1CCCC2,6.82 (active)
17,COc1cccc(C(=O)NC(=S)Nc2ccc3c4c(cccc24)CC3)c1,2.83
18,O=C(Nc1ccccc1)C(c1ccccc1)C1CCCC1 (stereo unspecified),-0.474
19,CC(=O)NC1(C(F)(F)F)NC(=O)N(C2CCCCC2)C1=O (stereo unspecified),-0.137
20,O=C(Nc1ccc(C(=O)N2CCCCC2)cc1)c1ccc(Br)cc1,1.09
